PfHsp40 yeast – rescue of yeast from PfHsp40 toxicity, primary screen, S. cerevisiae, ATP luminescence. S. cerevisiae expressing PfHsp40, growth rescue. growth rescue, % at 12.5 µM. 0.68% of 340,000 active; in the data active = growth rescue above about 28%, passing the limit was not always enough;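 also: yeast W303a lacking pdr1 and pdr3 grown in galactose medium; growth measured after three days at 30 °C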
PrPC surface inh – inhibitors of human cell surface prion protein PrPC, primary screen, cell-based, TR-FRET | 0.43% of 370,000 active | Major prion protein (Homo sapiens), P04156 | inhibition, % at 13.8 µM | TR-FRET read-out; in the data active = inhibition above about 24%; also: 0% = median of the test wells and 100% = reference compound wells
Mtb FBA inh – Mtb FBA enzyme inhibitors, primary screen, biochemical, fluorescence, strain H37Rv. AID 588726, 2011. 2.3% of 360,000 active. purified M. tuberculosis FBA, fluorescence read-out. inhibition, % at 1 µM;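 also: 0% = vehicle and 100% = reference inhibitor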
Target sequence (P9WQA3 whole entry, looked up): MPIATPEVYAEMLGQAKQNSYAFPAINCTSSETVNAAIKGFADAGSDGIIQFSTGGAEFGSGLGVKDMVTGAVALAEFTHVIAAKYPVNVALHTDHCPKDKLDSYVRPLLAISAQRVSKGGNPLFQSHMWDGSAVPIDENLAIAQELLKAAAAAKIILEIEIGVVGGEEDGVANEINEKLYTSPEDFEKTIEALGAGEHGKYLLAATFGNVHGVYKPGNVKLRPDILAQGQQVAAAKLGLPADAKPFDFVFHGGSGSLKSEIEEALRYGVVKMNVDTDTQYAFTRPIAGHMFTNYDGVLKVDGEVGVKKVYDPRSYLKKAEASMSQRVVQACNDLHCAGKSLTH
BJeLR viability – MLPCN primary cell-based screen for lethality selective to Ras in HRASV12 cells; 0.17% of 300,000 active; inhibition, % (concentration not given with the values); AID 1554, 2009; BJeLR (HRASV12) viability, CellTiter-Glo ATP luminescence, 48 h; in the data active = inhibition above about 50%
GDH-TPI counter-1 – GDH-TPI coupling enzyme inhibitors, primary screen, artefact control for M. tuberculosis FBA inhibitor project, biochemical, absorbance, full deck; GDH-TPI coupled enzyme counterscreen, NADH absorbance; 1.2% of 360,000 active; AID 588335, 2011; inhibition, % at 4.8 µM; in the data active = inhibition above about 30%;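 also: 0% = DMSO wells and 100% = wells lacking the enzyme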
PrP UTR inh – inhibition of PrP 5' UTR reporter expression; 0.35% of 340,000 active; AID 488862, 2010; inhibition, % (concentration not given with the values); cell-based PrP 5' UTR mRNA reporter, plate reader; in the data active = inhibition above about 52%; also: 0 = median of the neutral control wells
Mtb FBA confirm – M. tuberculosis aldolase blockers, biochemical, fluorescence, strain H37Rv, confirmation; inhibition, % at 1 µM; purified M. tuberculosis FBA, fluorescence read-out; 78% of 5,600 active; AID 651616, 2012; shares compounds with Mtb FBA inh;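 also: 0% = vehicle wells and 100% = reference inhibitor wells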
GDH-TPI counter-2 – GDH-TPI coupling enzyme inhibitors, artefact control for M. tuberculosis FBA inhibitor project, biochemical, fluorescence, high throughput; shares compounds with Mtb FBA inh; GDH-TPI coupled enzyme counterscreen; inhibition, % at 1 µM; 81% of 5,600 active; AID 652141, 2013; in the data active = inhibition above about 10%
* = called active by the depositor; x = not tested or not shown; + = active, no number. Sampled rows, rich in hits. Any-hit rate of the full collection: about 4.5%. Rule as the data show it, unless noted: active = inhibition above about 27%; inactive = the rest.

SMILES	PfHsp40 yeast	PrPC surface inh	Mtb FBA inh	BJeLR viability	GDH-TPI counter-1	PrP UTR inh	Mtb FBA confirm	GDH-TPI counter-2
COCCn1c(=NC(=O)c2ccc3c(c2)OCCO3)sc2cc(S(N)(=O)=O)ccc21	0	-2	109*	-1	45*	2	76*	50*
C=CCN1C(=O)[C@@H](CC(=O)NCCCN2CCCC2=O)[C@]2(C(=O)OCC)CCCCC/C=C/12	x	2	x	x	x	x	x	x
Cc1ccc(-c2cc(-c3ccc(F)cc3)c(C#N)c(N)n2)o1	0	-7	47*	2	3	-8	+	173*
CC(C)c1cc(N=NC(N)=O)cc(C(C)C)c1O	0	-23	0	0	18	-3	x	x
COc1ccc(NC(=O)C2Cc3c(-c4ccc5c(c4)OCO5)ccnc3O2)cc1OC (stereo not given)	x	11	48*	x	6	x	27*	19*
Cc1cc(S(=O)(=O)N2CCC3(CC2)OCCN3S(=O)(=O)c2cccs2)ccc1F	0	6	0	8	3	-17	x	x
COc1ccc(CC(=O)Nc2ccc3c(c2)C(=O)N(CCC(=O)O)C3=O)cc1	-1	-9	-1	0	2	-18	x	x
COC(=O)CCCn1cc(CN2CC=CS2(=O)=O)nn1	x	-4	x	x	x	x	x	x
N#C/C(=C\c1ccccc1)C(=O)NC1CC1	0	4	-1	-2	9	-9	x	x
CC(=O)Nc1c(-c2ccc(F)cc2)nc2ncccn12	x	-6	x	x	x	x	x	x
CCCn1nc2cc(C(=O)NC3CCCc4ccccc43)ccc2c1OCC (stereo not given)	3	9	56*	4	-8	-16	137*	99*
COc1ccc(OC)c(/C=C2\N=C(c3ccccc3)OC2=O)c1	0	0	0	2	8	-19	x	x
Nc1ncnc2oc(-c3ccco3)c(-c3ccco3)c12	4	13	31*	-8	23	25	+	143*
CCOc1ccccc1-c1cncc(NC)n1	x	14	74*	x	17	x	66*	47*
CCCC(=O)OC12CCCN(C1)/C(=C/c1cccc(OC)c1)C2 (stereo not given)	x	5	x	x	x	x	x	x
N#Cc1cnn2c3c(cnc12)C(=O)N1CCc2ccccc2C1C3 (stereo not given)	1	-2	27*	5	-6	-39	87*	64*
CCCCCCCCN1C(=O)[C@@H](CC(=O)NCc2ccccc2)C[C@@]2(C(=O)OC)C1=C[C@H](C1CCCC1)O[C@@H]2C	x	-4	x	x	x	x	x	x
CCOc1ccc(-c2cc(C(=O)OC)nc3c2c(=O)n(C)c(=O)n3C)cc1	0	0	33*	2	9	-34	118*	91*
CCOc1ccc2oc(C(=O)O)c(C)c2c1	0	1	18	-5	2	-21	x	x
COCCNC(=O)c1ccc(-c2ccc(OC)cc2C)c2ccoc12	x	0	95*	x	-8	x	55*	44*
CCCCCN1CCCCC(NC(=O)c2ccc(F)c(F)c2)C1=O (stereo not given)	x	-4	x	x	x	x	x	x
C(=C\c1ccc2nncn2c1)/c1ccccc1	x	-5	50*	x	13	x	11	-3
COc1ccc(C(=O)Nc2ncccc2C)cc1S(=O)(=O)N1CCCc2ccccc21	-2	-4	2	-3	-10	-12	x	x
COc1ccc(-c2cc(=O)oc3cc(OC(=O)C4CCCCC4)c(Cl)cc23)cc1	-1	-19	45*	-2	8	-3	46*	42*
Cc1ccc(-n2c(SCC(=O)Nc3ccc(Oc4ccccc4)cc3)nnc2-c2ccco2)cc1	x	-10	x	x	x	x	x	x
SMILES	PfHsp40 yeast	PrPC surface inh	Mtb FBA inh	BJeLR viability	GDH-TPI counter-1	PrP UTR inh	Mtb FBA confirm	GDH-TPI counter-2
Cc1ccc(NS(=O)(=O)c2ccc(NC(=O)C(C)Sc3ccc(Cl)cc3)cc2)c(C)c1 (stereo not given)	93*	0	81*	-5	2	-11	2	-3
CSc1nnc(-c2ccc(S(=O)(=O)N3CCCC3)cc2)n1C	0	2	47*	-10	2	-4	92*	71*
CCCc1cc(=O)n2[nH]cc(-c3ccc(Cl)cc3)c2n1	0	3	54*	12	9	-13	-11	-11
COc1ccc2c(c1)/C(=C/c1cnc[nH]1)C(=O)N2	0	9	-3	-2	29	-12	x	x
Cc1cc(=O)oc2c(C)c(OC(C)C(=O)NCCN3CCOCC3)ccc12 (stereo not given)	1	6	13	-8	5	-6	x	x
Cc1ccc(Cn2c(=N)c(C(=O)NCCN3CCOCC3)cc3c(=O)n4ccccc4nc32)cc1	0	-34	20	-6	8	-2	x	x
O=C(OC12CCCN(C1)/C(=C/c1ccccc1)C2)C1CCCC1 (stereo not given)	x	-3	x	x	x	x	x	x
COc1ccc2oc(-c3ccccc3)c(C(=O)N3CCOCC3)c2c1	0	-8	40*	4	11	8	72*	48*
CC(C)(C)C(=O)OCC12CCC(O1)C1(C)C(=O)OCC21 (stereo not given)	-1	-6	47*	-14	0	-27	-6	-4
COCC(=O)Nc1nnc(-c2cccs2)s1	0	-1	23	6	25	-20	x	x
Nc1ccccc1C(=O)NCCN1CCNC1=O	0	2	93*	6	10	-30	90*	77*
COc1cc(C(=O)NC(=S)Nc2ccc3c(c2)OCO3)cc(OC)c1OC	0	0	0	-5	2	-21	x	x
COc1ccc(Cn2c(C)nc3c(c2=O)c2nc4ccccc4nc2n3Cc2ccco2)cc1	0	6	2	x	22	-2	x	x
COc1ccc(-c2cc3nc(NCCCN(C)C)n(C)c(=O)c3s2)cc1OC	x	-22	47*	x	20	x	129*	86*
CCCCCn1nnnc1C1c2ccccc2OCC(=O)N1Cc1ccco1 (stereo not given)	x	2	x	x	x	x	x	x
